# Bfl-1 A1 inh = caspase 3/7 activation in MEF A1-2A-BIM cells, primary screen, A1 inhibitor project, cell-based, luminescence, HTS | AID 2462, 2010 | Caspase-Glo 3/7 luminescence, 3 h; percent of clofoctol response, vehicle zero | hit rate 0.066% among 330,000 | caspase activation, % (test concentration not listed);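 active = over half of replicate activation scores above 10%, or exactly half above 10 with the replicate mean above 10; inconclusive = replicate mean below 10 yet half the replicates above 10; inactive = over half of replicates below 10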
# Mdm2-MdmX inh = inhibitors of human Mdm2-MdmX association, primary screen, cell-based, luminescence, split luciferase, SaOS-2, uHTS. inhibition, % at 8 µM. AID 485346, 2010. Protein Mdm4 (Homo sapiens) + E3 ubiquitin-protein ligase Mdm2 (Homo sapiens), …. SaOS-2 split-luciferase Mdm2/MdmX complementation. hit rate 3% among 330,000;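 active = inhibition of at least 50% at 8 µM in the primary screen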
# Target sequence (O15151 whole entry, looked up): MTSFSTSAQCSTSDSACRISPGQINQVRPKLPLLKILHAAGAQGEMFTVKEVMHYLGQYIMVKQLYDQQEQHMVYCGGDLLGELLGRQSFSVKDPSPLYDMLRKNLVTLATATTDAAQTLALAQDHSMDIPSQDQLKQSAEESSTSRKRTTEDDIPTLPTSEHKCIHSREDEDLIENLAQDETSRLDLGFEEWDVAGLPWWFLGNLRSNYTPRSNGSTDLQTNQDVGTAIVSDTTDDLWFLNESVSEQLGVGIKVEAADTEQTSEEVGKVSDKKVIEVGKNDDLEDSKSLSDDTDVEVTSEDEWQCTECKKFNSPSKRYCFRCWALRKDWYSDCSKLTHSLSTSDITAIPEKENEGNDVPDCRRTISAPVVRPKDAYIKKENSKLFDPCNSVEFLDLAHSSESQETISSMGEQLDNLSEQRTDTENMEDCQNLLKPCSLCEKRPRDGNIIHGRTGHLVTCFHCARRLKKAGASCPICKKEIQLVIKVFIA
# Target sequence (Q00987 whole entry, looked up): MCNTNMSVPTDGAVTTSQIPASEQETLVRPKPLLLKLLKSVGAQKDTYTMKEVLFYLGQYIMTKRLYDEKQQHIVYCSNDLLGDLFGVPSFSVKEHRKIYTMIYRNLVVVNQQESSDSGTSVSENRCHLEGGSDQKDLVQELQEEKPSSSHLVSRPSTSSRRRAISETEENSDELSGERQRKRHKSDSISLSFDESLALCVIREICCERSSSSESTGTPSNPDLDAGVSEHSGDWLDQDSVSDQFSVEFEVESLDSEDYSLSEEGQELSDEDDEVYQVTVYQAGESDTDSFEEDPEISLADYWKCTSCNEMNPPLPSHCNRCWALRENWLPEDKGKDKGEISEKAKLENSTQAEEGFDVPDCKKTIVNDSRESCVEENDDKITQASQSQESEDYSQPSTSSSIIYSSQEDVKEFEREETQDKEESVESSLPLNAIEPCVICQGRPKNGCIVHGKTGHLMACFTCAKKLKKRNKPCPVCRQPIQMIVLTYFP
# aSyn UTR inh = MLPCN primary screen, SNCA 5' untranslated region; alpha-synuclein 5'UTR reporter, inhibitor activity; inhibition, % (tested at 7.5 µM); hit rate 0.82% among 300,000; AID 1813, 2009; in the data active = inhibition above about 60%; inconclusive = no clear call, values can overlap the other calls;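 note: H4 neuroglioblastoma cells stably carrying SNCA 5'UTR luciferase fusion; 0% = DMSO wells and 100% = positive control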
# Beta apoptosis = inhibitors of cytokine-induced beta cell apoptosis, primary screen, luminescence. INS-1E cytokine-induced death, ATP luminescence, 48 h; percent of positive-control rescue, neutral wells zero. protection from apoptosis, % (concentration not given with the values). hit rate 0.8% among 300,000;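 active = Every replicate reaches about 75%, or at least half do and their mean reaches it too, limit read from the data; inconclusive = At least half of replicates reach the limit but their mean does not; inactive = Under half of replicates reach the limit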;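 note: 0% = cytokine-treated negative control wells and 100% = positive control rescue; higher means more ATP so stronger rescue from cytokine killing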
# CSC inhib = cancer stem cell viability inhibitors, primary screen, luminescence. cancer stem cell-like cells viability. inhibition, % at 7.5 µM. hit rate 1.1% among 300,000; in the data active = inhibition above about 75%; inconclusive = no clear call, values can overlap the other calls; tested in HMLE shEcad cells
# Mdm2 MdmX conf = Mdm2-MdmX complex disruptors, retested hits, confirmation, luminescence, single concentration; inhibition, % at 8 µM; hit rate 55% among 10,000; shares compounds with Mdm2-MdmX inh; Mdm2-MdmX binding, luminescent assay; in the data active = inhibition above about 40%
# FLuc counter = full-length luciferase signal inhibition, confirmation, counter-screen for Mdm2/MdmX interaction inhibitor project, cell-based, single concentration, SaOS-2 | inhibition, % at 8 µM | hit rate 77% among 6,200 | SaOS-2 full-length luciferase counterscreen, luminescence | shares compounds with Mdm2-MdmX inh;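 active = mean inhibition at 8 µM reaching about 37%, which flags the compound as non-specific, limit read from the data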;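 note: p53-null SaOS-2 cells with luciferase driven by a doxycycline-inducible promoter; compound on cells about two nights before reading with doxycycline added after day one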
# Active calls of the source: *; ? = inconclusive; . = no result given. Hits are enriched below; roughly 4.1% of the tested compounds scored in any of these assays.
SMILES,Bfl-1 A1 inh,Mdm2-MdmX inh,aSyn UTR inh,Beta apoptosis,CSC inhib,Mdm2 MdmX conf,others
CCOC(=O)c1c(C)[nH]c(C(=O)N/N=C/c2ccc(OC)c(OC)c2)c1C,1,48,-9,20,44,.,
CN1c2ccccc2C(C)(C)C12CC(c1cccc(S(=O)(=O)N3CCCC3)c1)=NO2 (centres undefined),0,69*,40,37,5,65*,FLuc counter=106*
Cn1cc([N+](=O)[O-])c(C(=O)Nc2cc(Oc3cccnc3)cc([N+](=O)[O-])c2)n1,0,82*,61,-9,-16,7,
S=c1[nH]nc(C2CCCCC2)n1/N=C/C=C/c1ccccc1,0,2,12,-4,-2,.,
Cc1cc(=O)n2nc(N3CCCC(C(=O)NC4CCC(C)CC4)C3)sc2n1 (centres undefined),0,20,4,5,5,.,
COc1ccc(C(=O)N/N=C(/C)c2cccc(NC(=O)c3ccccc3F)c2)cc1,0,53*,-79,7,.,5,
CCC(C)c1ccc(NC(=S)NC2CCN(Cc3ccccc3)CC2)cc1 (centres undefined),2,76*,20,111*,36,29,
COc1ccc2nc3cc(Cl)ccc3c(Nc3cc(C(C)C)c(O)cc3C)c2c1,-1,94*,-39,114*,103*,64*,FLuc counter=64*
Cc1ccc(/C(N)=N/OC(=O)c2ccc3ccccc3c2)cc1,0,94*,-124,-5,-7,38,FLuc counter=117*
CN(C)CCNc1nc2sc3c(c2c(=O)n1-c1ccc(F)cc1)CCCCC3,1,48,6,3,5,.,
Cc1noc(C)c1NC(=O)Nc1ccc2c(c1)C(=O)N([C@H](C)CO)C[C@H](C)[C@@H](CN(C)S(=O)(=O)c1ccccc1)O2,-1,-18,.,-1,.,.,
O=C(c1cc(COc2ccc3ncccc3c2)on1)N1CCC(O)CC1,0,1,-53,.,-7,.,
CCN(CC)c1ccc(/C=N/NC(=O)CCC(=O)NCc2ccccc2)c(O)c1,0,71*,33,98*,82*,76*,FLuc counter=34
CC(C)CNC(=O)c1ccccc1N(Cc1ccccc1)S(C)(=O)=O,0,23,3,-6,-14,.,
Cc1ccc(C(NC(=O)C(C)C)c2cc([N+](=O)[O-])c3cccnc3c2O)cc1 (centres undefined),-1,57*,-29,61,144*,51*,FLuc counter=44*
COc1ccc(-c2sc3ccc(N4CCOCC4)cc3c2C#CC2(O)CCCCC2)cc1,-1,76*,.,4,106*,10,
CC(=O)c1ccc(S(=O)(=O)N2CCC(c3nc4ccccc4[nH]3)CC2)cc1,0,17,-3,5,-43,.,
CCN(CC)CCNC1=NCCn2c1cc1cc(OC)ccc12,0,64*,-39,6,16,64*,FLuc counter=68*
COc1cccc(OCC(=O)Nc2c3c(nn2-c2ccc(F)cc2)CS(=O)(=O)C3)c1,-1,28,8,-1,.,.,
CCN(CC)C(=O)c1ccc2nc3ccccc3nc2c1,0,-8,?,-11,25,.,
N#Cc1nc(-c2ccc(OCc3ccc(Cl)cc3)cc2)oc1N1CCOCC1,0,55*,29,14,8,22,
C=C[C@H](CC(C)C)N(Cc1ccccc1)S(=O)(=O)N(Cc1ccc(OC)cc1)[C@H](C=C)CC(C)C,2,58*,.,115*,5,0,
O=Cc1cccc(Oc2ccc([N+](=O)[O-])cc2[N+](=O)[O-])c1,0,64*,-15,5,57,32,
Cc1cc(C)n(-c2ccc3cccc(NS(C)(=O)=O)c3n2)n1,-1,74*,90*,.,87*,44*,FLuc counter=32
O=C1c2ccccc2NC(c2ccc(-c3ccc(Br)cc3)o2)N1O (centres undefined),-2,73*,41,9,103*,56*,FLuc counter=31
SMILES,Bfl-1 A1 inh,Mdm2-MdmX inh,aSyn UTR inh,Beta apoptosis,CSC inhib,Mdm2 MdmX conf,others
O=C(CCN1C(=O)/C(=C\c2ccccc2)SC1=S)Nc1ccc(C(=O)O)cc1,0,3,20,-3,9,.,
Nc1ccc(-c2nc3cc(N)ccc3o2)cc1,-6,-99,-52,-2,1,.,
O=C(Nc1cc(S(=O)(=O)N2CCOCC2)ccc1N1CCOCC1)c1ccc([N+](=O)[O-])s1,0,37,.,1,-10,.,
CSc1ccc(-c2nc(CSCC(=O)NC3CC3)c(C)o2)cc1,0,-3,12,-10,-9,.,
CC(=O)c1ccc(N2CCN(S(=O)(=O)c3ccc4ccccc4c3)CC2)cc1,0,9,.,-9,4,.,
CCOC(=O)/C=c1\s/c(=C\c2sccc2C)c(=O)n1CC(=O)NCc1ccc(C)cc1,3,66*,40,12,14,14,
NC(=O)C(C(=O)/C=C/c1ccc(Cl)cc1)=C1SCCS1,0,92*,-114,-34,43,82*,FLuc counter=49*
O=C(Nc1cccc(Cl)c1N1CCCCC1)c1ccc2c(c1)OCCO2,0,19,23,6,?,.,
Cn1c(=O)c2c(SCc3cccc(C(F)(F)F)c3)nc(-c3ccco3)nc2n(C)c1=O,0,83*,36,4,13,-9,
O=C(N/N=C/c1cccc([N+](=O)[O-])c1)c1cc(-c2ccc3c(c2)OCO3)n[nH]1,0,52*,-15,50,11,32,
COc1ccc(S(=O)(=O)N2CCN(C(=O)CCSc3ccccc3)CC2)cc1,-1,13,.,0,.,.,
CC(=O)Nc1ccc(S(=O)(=O)Nc2cccc3cccnc23)cc1,0,18,-3,2,-11,.,
O=C(Nc1ccccc1F)Nc1cc(S(=O)(=O)N2CCOCC2)ccc1N1CCCC1,0,21,-43,-4,-11,.,
COc1ccc(C(=O)C(C)OC(=O)COc2ccccc2)cc1 (centres undefined),1,18,.,-6,1,.,
